Results on 3 sequences are retold here after patent US20140271602, “NUCLEOTIDE-SPECIFIC RECOGNITION SEQUENCES FOR DESIGNER TAL EFFECTORS” (THE BROAD INSTITUTE INC., published 2014).

Numbering of substitutions follows the chain as printed.

Common to all, as to assay: cell_activity; luciferase reporter
Settings in all cases: tags: VP64, 2A-GFP; dsDNA, one strand shown

Test [1] deals with T1, TALE2-NH (CACNA1C site 2 activator) (Xanthomonas (engineered), UniProt P14727 SEQ:1-983).
T1 chain: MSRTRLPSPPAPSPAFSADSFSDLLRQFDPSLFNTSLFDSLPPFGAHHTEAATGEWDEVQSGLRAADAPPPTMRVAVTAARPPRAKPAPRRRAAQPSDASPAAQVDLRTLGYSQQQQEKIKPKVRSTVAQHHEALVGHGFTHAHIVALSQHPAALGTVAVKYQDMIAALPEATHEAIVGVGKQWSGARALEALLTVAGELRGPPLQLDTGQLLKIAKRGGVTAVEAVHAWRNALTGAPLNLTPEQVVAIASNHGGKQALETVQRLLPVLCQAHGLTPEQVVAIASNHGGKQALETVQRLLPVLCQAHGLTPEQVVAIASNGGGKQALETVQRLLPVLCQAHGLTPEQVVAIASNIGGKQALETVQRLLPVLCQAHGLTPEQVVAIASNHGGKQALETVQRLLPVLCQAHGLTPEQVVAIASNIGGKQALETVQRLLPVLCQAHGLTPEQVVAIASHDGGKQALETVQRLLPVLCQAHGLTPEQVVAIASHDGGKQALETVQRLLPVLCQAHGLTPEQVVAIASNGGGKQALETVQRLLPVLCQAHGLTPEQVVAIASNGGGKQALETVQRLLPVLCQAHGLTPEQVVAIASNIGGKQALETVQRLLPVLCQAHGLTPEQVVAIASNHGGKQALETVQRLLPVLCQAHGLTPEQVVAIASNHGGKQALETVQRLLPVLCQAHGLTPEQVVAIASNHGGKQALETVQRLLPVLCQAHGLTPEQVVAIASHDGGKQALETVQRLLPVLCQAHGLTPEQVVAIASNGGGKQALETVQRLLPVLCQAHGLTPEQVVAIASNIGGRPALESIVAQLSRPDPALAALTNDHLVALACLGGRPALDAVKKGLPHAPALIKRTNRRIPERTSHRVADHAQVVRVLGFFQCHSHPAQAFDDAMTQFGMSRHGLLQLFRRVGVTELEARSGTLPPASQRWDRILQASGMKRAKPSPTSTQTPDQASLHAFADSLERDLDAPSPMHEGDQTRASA
In outline: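 In HEK 293FT cells, VP64-fused TALEs with HN or NH as the G-targeting RVD were aimed at an 18 bp CACNA1C site. Activity was measured on luciferase reporters carrying the wild-type target or variants with 2, 4 or all guanines changed to adenines. Data come from three independent experiments (n=3, s.e.m.).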

Test [2] deals with T2, TALE2-HN (CACNA1C site 2 activator) (Xanthomonas (engineered), UniProt P14727 SEQ:1-983).
T2 chain: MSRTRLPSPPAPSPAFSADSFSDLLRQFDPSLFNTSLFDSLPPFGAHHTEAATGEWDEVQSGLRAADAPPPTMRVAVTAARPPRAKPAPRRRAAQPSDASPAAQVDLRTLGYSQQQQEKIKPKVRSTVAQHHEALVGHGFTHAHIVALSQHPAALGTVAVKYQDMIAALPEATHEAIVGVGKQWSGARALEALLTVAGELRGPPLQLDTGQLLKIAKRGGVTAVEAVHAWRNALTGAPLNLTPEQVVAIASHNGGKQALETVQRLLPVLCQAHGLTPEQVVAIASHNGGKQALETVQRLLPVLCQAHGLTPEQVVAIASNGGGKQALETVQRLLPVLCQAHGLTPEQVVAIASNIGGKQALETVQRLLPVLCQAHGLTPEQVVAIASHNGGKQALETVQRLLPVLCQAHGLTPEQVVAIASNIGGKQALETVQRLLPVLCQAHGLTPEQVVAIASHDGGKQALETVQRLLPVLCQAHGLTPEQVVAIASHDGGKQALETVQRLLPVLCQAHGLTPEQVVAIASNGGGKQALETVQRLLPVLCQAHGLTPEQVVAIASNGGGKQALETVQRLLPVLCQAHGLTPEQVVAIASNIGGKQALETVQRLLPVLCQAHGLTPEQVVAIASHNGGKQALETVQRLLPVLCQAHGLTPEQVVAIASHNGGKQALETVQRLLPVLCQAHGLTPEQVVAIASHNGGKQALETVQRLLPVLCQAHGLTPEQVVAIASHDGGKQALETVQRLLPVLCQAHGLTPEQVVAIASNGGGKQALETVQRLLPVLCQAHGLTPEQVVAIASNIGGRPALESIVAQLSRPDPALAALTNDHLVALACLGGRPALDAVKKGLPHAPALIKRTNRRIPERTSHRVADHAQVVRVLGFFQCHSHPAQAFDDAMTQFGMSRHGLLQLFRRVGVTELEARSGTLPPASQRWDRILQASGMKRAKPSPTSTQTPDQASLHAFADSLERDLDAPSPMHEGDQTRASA

The target of test [3] is T3, TALE2-NK (CACNA1C site 2 activator) (Xanthomonas (engineered), UniProt P14727 SEQ:1-983).
T3 chain: T1 chain with H253K, H287K, H389K, H627K, H661K, H695K

The target in test [4] is T4, TALE1-NN (CACNA1C site 1 activator) (Xanthomonas (engineered), UniProt P14727 SEQ:1-983).
T4 chain: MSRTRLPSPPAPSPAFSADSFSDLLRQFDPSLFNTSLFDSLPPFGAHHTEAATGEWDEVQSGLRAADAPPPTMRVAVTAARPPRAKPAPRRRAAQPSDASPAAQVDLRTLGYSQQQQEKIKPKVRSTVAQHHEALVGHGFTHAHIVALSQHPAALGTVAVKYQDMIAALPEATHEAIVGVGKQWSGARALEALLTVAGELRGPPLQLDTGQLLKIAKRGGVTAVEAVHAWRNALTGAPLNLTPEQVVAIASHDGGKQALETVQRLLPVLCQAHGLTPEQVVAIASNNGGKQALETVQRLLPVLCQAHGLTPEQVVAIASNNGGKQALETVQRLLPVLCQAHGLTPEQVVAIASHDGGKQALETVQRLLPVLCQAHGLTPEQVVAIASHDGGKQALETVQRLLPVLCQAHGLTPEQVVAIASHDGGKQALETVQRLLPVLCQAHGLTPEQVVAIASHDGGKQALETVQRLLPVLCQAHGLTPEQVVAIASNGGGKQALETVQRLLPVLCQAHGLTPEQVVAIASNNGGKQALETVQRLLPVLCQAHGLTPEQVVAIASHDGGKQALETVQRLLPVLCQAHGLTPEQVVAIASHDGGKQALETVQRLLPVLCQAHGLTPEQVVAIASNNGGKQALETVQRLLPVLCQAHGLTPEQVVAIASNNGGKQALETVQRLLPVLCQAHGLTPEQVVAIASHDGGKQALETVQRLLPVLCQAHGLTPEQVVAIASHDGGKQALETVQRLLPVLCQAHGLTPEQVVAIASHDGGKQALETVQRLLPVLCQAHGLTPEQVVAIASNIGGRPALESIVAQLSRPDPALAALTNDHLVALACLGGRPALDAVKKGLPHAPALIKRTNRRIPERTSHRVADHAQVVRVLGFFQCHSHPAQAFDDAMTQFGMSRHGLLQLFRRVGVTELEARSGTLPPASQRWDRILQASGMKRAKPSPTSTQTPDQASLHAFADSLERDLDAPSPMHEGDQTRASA

Test [5] deals with T5, TALE1-NK (CACNA1C site 1 activator) (Xanthomonas (engineered), UniProt P14727 SEQ:1-983).
T5 chain: T4 chain with N287K, N321K, N525K, N627K, N661K

Take TAATAAACCTTAAAACTA: the binding signal in test [1] was < 10 % of wild-type site activation.
Turning to TAATAGACCTTAGGGCTA, the binding signal in test [2] is 13.9 % reduction vs wild-type site; in test [1] it was 66.1 % reduction vs wild-type site; in test [3], 36.3 % reduction vs wild-type site.
On to TCAACCCCTGCCGGCCCA, for which the figures for the binding signal in test [4] and in test [5] were 35.4 % reduction vs wild-type site and 40.3 % reduction vs wild-type site, respectively.
